The record followed here is PubChem BioAssay (Tox21).

Records with an inconclusive call do not appear. Unmarked numbers belong to inactive results. Activity calls are given as the source filed them. Unless noted, calls follow the shape of the dose curve; as a rule, active = well fitted curve in the direction sought with a large enough effect in the repeat runs; inconclusive = weak or mixed curves; inactive = no such curve, though single readings can be large; an effect the other way counts as inactive or inconclusive.

For assay [1], the system named is thyroid hormone receptor (rat, GH3 cells). Kind of assay: qHTS assay to identify small molecule agonists of the thyroid receptor (TR) signaling pathway (AID 743066; calls by dose curve).
The target in assay [2] is Estrogen receptor (Homo sapiens) (UniProt P03372). Kind of assay: qHTS assay to identify small molecule agonists of the estrogen receptor alpha (ER-alpha) signaling pathway (AID 743075; calls by dose curve).
Assay [3] shares this target. In words: qHTS assay to identify small molecule agonists of the estrogen receptor alpha (ER-alpha) signaling pathway using the BG1 cell line (AID 743079). Also: nearly all actives have a fitted effect of over 20% in size. Also: potency is read from the fitted curve at half-maximal effect. On the technique in general: Quantitative high-throughput screening tests each substance at several concentrations.
The nature of assay [4]: qHTS assay to identify small molecule antagonists of the estrogen receptor alpha (ER-alpha) signaling pathway using the BG1 cell line - cell viability counter screen (AID 743081).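 Also: compound given together with 17beta-estradiol as the ER stimulus; nearly all actives have a fitted effect of over 45% in size.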 Also: potency is read from the fitted curve at half-maximal effect. As to activity change, negative = cytotoxicity: series mostly up to about 70 µM.
Assay [5] addresses Aryl hydrocarbon receptor (Homo sapiens) (UniProt P35869). Kind of assay: qHTS assay to identify small molecule that activate the aryl hydrocarbon receptor (AhR) signaling pathway (AID 743085). Also: nearly all actives have a fitted effect of over 15% in size. Also: potency is read from the fitted curve at half-maximal effect.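 As to activation: HG2L7.5c1 human HepG2 liver cells with stably integrated DRE-driven firefly reporter; series mostly up to about 70 µM.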 Put shortly: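 Reporter assay in engineered HepG2 line HG2L7.5c1, whose plasmid carries twenty dioxin responsive elements upstream of firefly luciferase. Treatment lasted 24 h at 37C; ONE-Glo luminescence gauged induction.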

A short description of assay [6]: qHTS assay to identify small molecule that activate the aryl hydrocarbon receptor (AhR) signaling pathway - cell viability counter screen (AID 743086).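 Also: HepG2 liver cells carrying the AhR DRE luciferase reporter; series mostly up to about 70 µM; nearly all actives have a fitted effect of over 45% in size.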 In a few lines: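 HepG2-AhR-luc (HG2L7.5c1) cells, 4000/well, treated 24 h at 37 C with compound; viability measured as CellTiter-Fluor fluorescence after 30 min in the same wells as the luciferase read.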
For assay [7], the target named is Peroxisome proliferator-activated receptor gamma (Homo sapiens) (UniProt P37231). In words: qHTS assay to identify small molecule agonists of the peroxisome proliferator-activated receptor gamma (PPARg) signaling pathway (AID 743094; active = well fitted activation curve with a large enough effect in the signal ratio in the repeat runs, not every such curve was filed as active; the % refers to the signal ratio). Put shortly: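 Cells from the PPARg UAS-bla HEK293H line are plated and incubated 5 h at 37C. Compounds in DMSO are pinned in and left 17 h at 37C. LiveBLAzer B/G substrate is then added for 1 h at room temperature before fluorescence is measured.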

A short description of assay [8]: qHTS assay to identify small molecule antagonists of the peroxisome proliferator-activated receptor gamma (PPARg) signaling pathway - cell viability counter screen (AID 743194). Also: nearly all actives have a fitted effect of over 55% in size. Put shortly:
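Cytotoxicity counter screen in PPARg-bla HEK293H cells, same wells as reporter assay. Compounds plus 50 nM rosiglitazone (final) for 17 h at 37 C, then viability read by CellTiter-Glo luminescence.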

A short description of assay [9]: qHTS assay for small molecule agonists of the antioxidant response element (ARE) signaling pathway - cell viability counter screen (AID 743203; calls by dose curve; also: nearly all actives have a fitted effect of over 55% in size). Put shortly: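 Cytotoxicity was tested in parallel with the ARE reporter screen. ARE-bla HepG2 cells were exposed to compounds for 16 hrs, and viability was taken from CellTiter-Glo luminescence.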
Assay [10] is described as follows: qHTS assay for small molecule activators of the heat shock response signaling pathway - cell viability counter screen (AID 743209). Also: nearly all actives have a fitted effect of over 50% in size. Put shortly: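 Cytotoxicity counter screen run in parallel with the HSE beta-lactamase reporter, using the same wells. HeLa HSE-bla cells received compound for 5 h at 37 C; ATP-based CellTiter-Glo luminescence was measured after 30 min at room temperature.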

A short description of assay [11]: qHTS assay for small molecule activators of the heat shock response signaling pathway (AID 743210; active = well fitted activation curve with a large enough effect in the signal ratio in the repeat runs, with a control signal flat, not every such curve was filed as active; the % refers to the signal ratio;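 also: HeLa cells with beta-lactamase reporter driven by heat shock elements; series mostly up to about 63 µM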). Put shortly: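 Following overnight attachment, HSE-bla HeLa cells received test compounds for 5 h at 37 C; beta-lactamase activity was then detected via FRET substrate fluorescence.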
The nature of assay [12]: qHTS assay to identify small molecule antagonists of the thyroid receptor (TR) signaling pathway (AID 743065). Also: nearly all actives have a fitted effect of over 55% in size. Also: potency is read from the fitted curve at half-maximal effect. Put shortly:
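GH3.TRE-Luc rat pituitary cells (two TREs driving luciferase) were dosed with compound, then stimulated with 1 nM T3 (final) for 23.5 h at 37 C. ONE-Glo luminescence was the read-out, with CellTiter-Fluor fluorescence as the cytotoxicity counter-screen.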

For assay [13], the target named is Estrogen receptor (Homo sapiens) (UniProt P03372). In words: qHTS assay to identify small molecule antagonists of the estrogen receptor alpha (ER-alpha) signaling pathway (AID 743069; active = well fitted curve in the direction sought with a large enough effect in the signal ratio in the repeat runs, not every such curve was filed as active; the % refers to the signal ratio; also: potency is read from the fitted curve at half-maximal effect). In a few lines: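 In this cell-based reporter format, GripTite HEK293 cells harbouring ER-alpha-UAS-bla were grown overnight with 2% charcoal-stripped FBS, dosed with DMSO-dissolved compounds, then challenged with 17beta-estradiol. After 18 hr at 37C, beta-lactamase activity was detected by FRET fluorescence.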

Assay [14] in a line: qHTS assay to identify small molecule antagonists of the estrogen receptor alpha (ER-alpha) signaling pathway - cell viability counter screen (AID 743074; calls by dose curve; also: nearly all actives have a fitted effect of over 45% in size).
Assay [15] deals with Aromatase (Homo sapiens) (UniProt P11511). Kind of assay: qHTS assay to identify aromatase inhibitors (AID 743083). Also: nearly all actives have a fitted effect of over 55% in size. Also: potency is read from the fitted curve at half-maximal effect.
Assay [16] in a line: qHTS assay to identify aromatase inhibitors - cell viability counter screen (AID 743084).
Assay [17] can be described thus: qHTS assay for small molecule agonists of the antioxidant response element (ARE) signaling pathway (AID 743202; active = well fitted activation curve with a large enough effect in the signal ratio in the repeat runs, not every such curve was filed as active; the % refers to the signal ratio; also: potency is read from the fitted curve at half-maximal effect). Put shortly: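 HepG2 ARE-bla cells; 16 h treatment at 37 C; FRET-based beta-lactamase fluorescence read after 2 h substrate incubation at room temperature.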
Assay [18] has as its target Peroxisome proliferator-activated receptor gamma (Homo sapiens) (UniProt P37231). In words: qHTS assay to identify small molecule antagonists of the peroxisome proliferator-activated receptor gamma (PPARg) signaling pathway (AID 743191; calls by dose curve; also: nearly all actives have a fitted effect of over 30% in size; also: potency is read from the fitted curve at half-maximal effect). In a few lines:
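GeneBLAzer PPARg UAS-bla HEK293H cells, 5 h post-plating, exposed to compounds 17 h at 37C. LiveBLAzer B/G FRET substrate added for 1 h at room temperature; beta-lactamase reporter read by fluorescence intensity.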

Assay [19] in a line: qHTS assay to identify small molecule antagonists of the estrogen receptor alpha (ER-alpha) signaling pathway using the BG1 cell line (AID 743080; calls by dose curve;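 also: BG1 cells stimulated with 17beta-estradiol alongside compound; series mostly up to about 70 µM; nearly all actives have a fitted effect of over 25% in size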). In a few lines:
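Quantitative HTS on the Tox21 10K library: BG1 cells with endogenous ER-alpha and ERE-luciferase reporter, 17beta-estradiol stimulation, 21.5 h compound exposure, luminescence endpoint with parallel fluorescence cytotoxicity counter-read.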
% is scaled to controls: 0 for no effect and ±100 for the full control effect.

Sequence of Aryl hydrocarbon receptor (Homo sapiens) (P35869 whole entry, looked up): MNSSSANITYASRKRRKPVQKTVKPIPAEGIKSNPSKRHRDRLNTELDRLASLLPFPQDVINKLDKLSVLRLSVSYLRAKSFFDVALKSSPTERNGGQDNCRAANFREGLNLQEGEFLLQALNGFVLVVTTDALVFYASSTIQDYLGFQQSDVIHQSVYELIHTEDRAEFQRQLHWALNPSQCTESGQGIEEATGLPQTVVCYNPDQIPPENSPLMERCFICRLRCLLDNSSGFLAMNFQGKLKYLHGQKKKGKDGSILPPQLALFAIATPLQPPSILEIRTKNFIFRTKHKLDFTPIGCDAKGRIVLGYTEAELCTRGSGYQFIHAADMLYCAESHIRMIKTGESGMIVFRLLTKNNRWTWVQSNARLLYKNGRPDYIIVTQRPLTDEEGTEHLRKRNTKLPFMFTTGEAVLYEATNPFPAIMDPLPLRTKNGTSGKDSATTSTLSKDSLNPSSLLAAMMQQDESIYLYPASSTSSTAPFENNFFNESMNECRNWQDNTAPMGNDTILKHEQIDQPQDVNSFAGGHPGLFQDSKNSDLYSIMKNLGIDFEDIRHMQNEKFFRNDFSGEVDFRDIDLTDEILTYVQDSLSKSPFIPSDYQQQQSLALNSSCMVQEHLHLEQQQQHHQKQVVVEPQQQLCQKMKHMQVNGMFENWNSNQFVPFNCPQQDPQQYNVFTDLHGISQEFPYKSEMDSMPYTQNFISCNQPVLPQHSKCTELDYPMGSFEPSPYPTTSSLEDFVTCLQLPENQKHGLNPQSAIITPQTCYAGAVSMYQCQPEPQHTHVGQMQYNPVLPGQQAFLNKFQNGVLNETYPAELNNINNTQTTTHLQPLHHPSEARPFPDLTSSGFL
Sequence of Estrogen receptor (Homo sapiens) (P03372 whole entry, looked up): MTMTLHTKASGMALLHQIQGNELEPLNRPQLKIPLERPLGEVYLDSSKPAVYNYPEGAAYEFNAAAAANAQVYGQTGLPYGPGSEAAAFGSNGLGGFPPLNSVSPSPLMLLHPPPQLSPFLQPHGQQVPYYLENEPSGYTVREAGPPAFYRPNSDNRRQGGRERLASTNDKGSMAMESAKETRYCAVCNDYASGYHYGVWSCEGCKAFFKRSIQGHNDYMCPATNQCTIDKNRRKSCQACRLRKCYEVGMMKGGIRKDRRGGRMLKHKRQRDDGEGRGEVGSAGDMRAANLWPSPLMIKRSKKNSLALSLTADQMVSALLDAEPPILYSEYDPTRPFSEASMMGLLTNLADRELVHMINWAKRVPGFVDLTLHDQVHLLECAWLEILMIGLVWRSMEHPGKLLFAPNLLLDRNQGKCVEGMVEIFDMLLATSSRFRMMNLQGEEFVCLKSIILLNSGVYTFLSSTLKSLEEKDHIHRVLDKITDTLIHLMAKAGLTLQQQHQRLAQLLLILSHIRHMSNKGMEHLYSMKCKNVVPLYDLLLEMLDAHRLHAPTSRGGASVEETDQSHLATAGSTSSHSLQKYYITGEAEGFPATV
Sequence of Peroxisome proliferator-activated receptor gamma (Homo sapiens) (P37231 whole entry, looked up): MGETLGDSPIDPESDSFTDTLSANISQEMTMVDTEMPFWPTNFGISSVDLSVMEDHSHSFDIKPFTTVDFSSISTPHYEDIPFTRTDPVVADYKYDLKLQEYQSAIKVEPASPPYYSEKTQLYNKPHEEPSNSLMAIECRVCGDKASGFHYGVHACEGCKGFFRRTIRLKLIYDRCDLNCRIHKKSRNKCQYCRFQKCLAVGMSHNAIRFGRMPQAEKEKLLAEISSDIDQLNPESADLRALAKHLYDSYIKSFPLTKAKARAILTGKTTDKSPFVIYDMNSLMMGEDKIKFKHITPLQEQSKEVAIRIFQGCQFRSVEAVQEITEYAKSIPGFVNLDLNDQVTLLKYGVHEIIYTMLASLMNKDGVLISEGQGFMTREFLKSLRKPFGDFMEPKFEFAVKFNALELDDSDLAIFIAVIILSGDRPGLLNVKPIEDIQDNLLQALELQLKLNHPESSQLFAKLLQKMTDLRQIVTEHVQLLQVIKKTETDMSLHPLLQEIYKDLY
Sequence of Aromatase (Homo sapiens) (P11511 whole entry, looked up): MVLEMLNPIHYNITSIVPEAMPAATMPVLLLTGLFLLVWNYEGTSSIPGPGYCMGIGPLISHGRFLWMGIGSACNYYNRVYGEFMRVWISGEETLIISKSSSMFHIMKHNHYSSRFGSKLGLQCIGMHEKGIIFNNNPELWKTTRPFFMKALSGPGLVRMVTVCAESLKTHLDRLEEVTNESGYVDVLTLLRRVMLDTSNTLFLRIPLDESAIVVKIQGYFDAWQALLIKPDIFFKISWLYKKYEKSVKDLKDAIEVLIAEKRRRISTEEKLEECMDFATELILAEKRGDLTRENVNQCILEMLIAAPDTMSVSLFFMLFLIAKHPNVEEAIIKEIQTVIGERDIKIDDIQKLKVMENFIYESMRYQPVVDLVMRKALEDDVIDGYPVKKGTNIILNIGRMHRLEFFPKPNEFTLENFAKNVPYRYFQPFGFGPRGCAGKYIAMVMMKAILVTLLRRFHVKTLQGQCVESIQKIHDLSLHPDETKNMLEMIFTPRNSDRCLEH

For `CC[C@H](C)COC(=O)/C=C/c1ccc(N=Cc2ccc(OC)cc2)cc1`, the compound was called inactive in [1]. Besides, the Potency entry in assay [2], in assay [4], in assay [5], in assay [6], in assay [7] and in assay [8] was “inactive” in each case. Further, the Potency result in assay [9], in assay [10] and in [11] was “inactive” each time. Further, the Potency in assay [3] is 2.73 µM (active).

Consider `OC12N=C(c3ccccc3)SC1Cc1cc(Cl)ccc12` (centres undefined), for which the Potency is 61.1 µM (active) in assay [12], 54.9 µM [inhibitor] (active) in assay [13], 27.3 µM (active) in assay [3] and 24.3 µM (active) in [5]. For the same compound, the Potency result in [14], in [2], in assay [4], in [15], in assay [16] and in [7] was “inactive” each time. The Potency entry in assay [8], in assay [9] and in assay [10] was “inactive” each time.

For `CC/C=C\CCCCCO`, the Potency entry in assay [12], in [14], in [4], in assay [6], in [8] and in [17] was “inactive” throughout. Further, the Potency entry in [9], in assay [10] and in assay [11] was “inactive” in each case. In addition, the compound was called inactive in assay [1].

For `CC(C)=CCC1=C(O)c2ccccc2C(=O)C1=O`, the Potency in [12] is 0.171 µM (active); in assay [4] it was 54.2 µM (active); in assay [5] it was 54.2 µM (active); in assay [18] it was 0.772 µM (active). Besides, the compound was called inactive in [1]. For the same compound, the Potency entry in assay [15], in [8], in [9], in [10] and in assay [11] was “inactive” throughout.

In the case of `Cc1cccc(C)c1NC(=O)c1ccc(N)cc1`, the Potency entry in assay [18], in [8], in [17], in assay [9], in assay [10] and in assay [11] was “inactive” throughout.

As for `CCC(=O)C(=O)CC`, in [1], the outcome was inactive. The Potency entry in assay [14], in assay [4], in [6], in assay [10] and in assay [11] was “inactive” throughout.

For the compound `CN(C)Cc1cc(C(C)(C)C)c(O)c(C(C)(C)C)c1`, the outcome in [1] was inactive. The Potency entry in [14], in [15], in [16], in assay [6], in assay [7] and in assay [18] was “inactive” each time. The Potency result in [8], in assay [9], in assay [10] and in assay [11] was “inactive” each time. Further, in assay [17], the Potency was 27.3 µM (active).

In the case of `CCCCN(CCCC)CC(O)c1cc(Cl)cc2c1-c1ccc(Cl)cc1/C2=C/c1ccc(Cl)cc1` (centres undefined), the Potency in assay [12] is 29.8 µM (active); in assay [3], 23.7 µM (active); in assay [5] it was 26.6 µM (active). The Potency entry in assay [13], in assay [2], in assay [19], in [4], in assay [15] and in assay [16] was “inactive” in each case. Further, the Potency entry in assay [6], in assay [7], in [8] and in assay [17] was “inactive” each time.

For the compound `COC1=C(OC)C(=O)C(CCCCCCCCCCO)=C(C)C1=O`, the Potency entry in assay [14], in [2], in assay [4], in [5], in assay [6] and in assay [8] was “inactive” in each case. Also, the Potency entry in assay [17] and in assay [11] was “inactive” each time. Moreover, the Potency in assay [15] was 29.8 µM (active).

Take `CCCC(=O)OCOC(=O)C1=C(C)NC(C)=C(C(=O)OC)C1c1cccc(Cl)c1Cl` (centres undefined): the Potency result in [18], in assay [8], in assay [9], in assay [10] and in assay [11] was “inactive” in each case.

In the case of `Cc1c(F)c(N2CCNC(C)C2)cc2c1c(=O)c(C(=O)O)cn2C1CC1` (centres undefined), the Potency result in [13], in [14], in assay [2], in assay [3], in assay [19] and in [4] was “inactive” each time. The Potency result in assay [15], in assay [16], in [5], in assay [6], in [7] and in assay [8] was “inactive” throughout. In addition, the Potency result in [9], in assay [10] and in assay [11] was “inactive” each time.

In the case of `C=CCCC(=O)/C=C/C1C(C)=CCCC1(C)C` (centres undefined), in assay [12], the Potency was 61.1 µM (active). In assay [1], the outcome was inactive. The Potency entry in assay [14], in assay [4], in assay [5], in [6], in assay [7] and in assay [18] was “inactive” throughout. For the same compound, the Potency entry in [8], in [10] and in assay [11] was “inactive” each time.

`O=C(O)CN(CCN(CC(=O)O)CC(=O)O)CC(=O)O`: the Potency result in assay [14], in assay [4], in [15], in [16], in [5] and in [6] was “inactive” in each case. The activity change, negative = cytotoxicity was 4.6% [at 2.7 µM] in assay [8] and 20.3% [at 2.7 µM] in assay [10]. The activation in assay [11] was 0.0247% [at 2.7 µM].

For the compound `Cc1c(N)cccc1C(F)(F)F`, the Potency result in assay [18], in assay [8], in assay [10] and in [11] was “inactive” throughout.

In the case of `CCCc1ccc(OCC(=O)N2CCN(C(=O)COc3ccc(CCC)cc3OC)CC2)c(OC)c1`, the Potency result in assay [8], in assay [9], in [10] and in assay [11] was “inactive” in each case. In addition, in assay [17], the Potency was 29.8 µM (active).
